# In PubChem BioAssay (NCI):
# About 83,000 compounds went through this panel and 20% of them were active in at least one assay; those are over-represented in the sample as a whole.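 Single-dose data. Exposure time 48 hours. Values below 10 considered active.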 Values without a mark were called inactive. The source made the active and inactive calls.
# Key:
# Assay in all cases: NCI-60 one-dose screen, 48 h (100 = growth as untreated, 0 = no growth, -100 = all killed)
# Settings in all cases: 10 µM
# SK-MEL-2 melanoma = tested on: SK-MEL-2 melanoma
# EKVX NSCLC = tested on: EKVX NSCLC
# SN12C renal = tested on: SN12C renal
# UO-31 renal = tested on: UO-31 renal
# TK-10 renal = tested on: TK-10 renal
# ACHN renal = tested on: ACHN renal
# CAKI-1 renal = tested on: CAKI-1 renal
# A498 renal = tested on: A498 renal
# CCRF-CEM leukemia = tested on: CCRF-CEM leukemia
# MOLT-4 leukemia = tested on: MOLT-4 leukemia
SMILES,growth (SK-MEL-2 melanoma),growth (EKVX NSCLC),growth (SN12C renal),growth (UO-31 renal),growth (TK-10 renal),growth (ACHN renal),growth (CAKI-1 renal),growth (A498 renal),growth (CCRF-CEM leukemia),growth (MOLT-4 leukemia)
OCC1OC(n2ccc3c(NO)ncnc32)C(O)C1O (stereo not given),-78.6% (active),-15.3% (active),-27.2% (active),-25% (active),-15.1% (active),-15.3% (active),1.77% (active),-51.1% (active),-8.6% (active),-32.9% (active)
Cc1ccc(C(=O)C2C(=O)C3CCC2C3)cc1 (stereo not given),111%,98.5%,97.3%,90.2%,111%,100%,96.1%,109%,96.3%,105%
NC(N)=N/N=C(\N=Nc1ccccc1)c1ccc(Cl)cc1,52.5%,49.2%,76.3%,4.05% (active),65.8%,25.1%,1.66% (active),14.7%,-4.7% (active),2.47% (active)
O=C1OC(C(Cl)(Cl)Cl)OC1C(Cl)(Cl)Cl (stereo not given),102%,106%,97.1%,89.4%,110%,113%,113%,109%,104%,-10.8% (active)
CCC(CC)n1c(C)cc(=O)n1C(CC)CC,111%,113%,105%,115%,109%,101%,97.6%,116%,107%,103%
COc1cc(/C=C/c2cc(/C=C/c3ccc(O)c(OC)c3)n(C(=O)Nc3ccccc3Cl)n2)ccc1O,-12.3% (active),17.7%,14.2%,-34.8% (active),16.1%,12.8%,7.29% (active),-11.8% (active),-4.54% (active),-4.57% (active)
NS(=O)(=O)Oc1ccc(-c2ccc3sccc3c2)cc1,105%,13.3%,94.3%,82.1%,94%,94.1%,83.6%,99.8%,108%,97.4%
O=C(Nc1ccc(NS(=O)(=O)c2ccc(F)cc2)cc1)C12CC3CC(CC(C3)C1)C2,107%,74.4%,92.6%,75.1%,96.7%,102%,86%,90.8%,84.2%,77.7%
N#Cc1ccc(C(=O)CSc2nccc(Nc3ccc(C(=O)O)cc3)n2)cc1,106%,108%,103%,84.7%,110%,107%,99.7%,95.7%,94%,104%
CCOC(=O)CN(c1sc(C)c(C)c1C(=O)OCC)S(=O)(=O)c1ccc(C)cc1,127%,101%,87%,80.7%,121%,98.1%,72.8%,106%,94.4%,97%
NS(=O)(=O)Oc1ccc2c(ccn2C(=O)C23CC4CC(CC(C4)C2)C3)c1,116%,109%,97.8%,80.4%,106%,101%,94.4%,98.1%,99%,101%
COc1ccc2nc3cc(Cl)ccc3c(NCCCNCCO)c2c1,-87.7% (active),-12.9% (active),5.95% (active),-11.5% (active),-29.4% (active),-9.61% (active),18.7%,-57% (active),-1.87% (active),2.6% (active)
O=C1c2ccccc2C(=O)c2c1ccc1c(=O)n(-c3ccccc3C(F)(F)F)nnc21,56.5%,36.3%,5.97% (active),22.6%,54.8%,23.6%,24.3%,82%,15%,7.06% (active)
NC1=CC(=O)C(=O)c2cccnc21,77.9%,98.3%,70%,47.8%,113%,60.1%,83.1%,92.6%,82.9%,106%
O=C(N/N=C/c1ccc(Cl)cc1)c1ccc(Cc2n[nH]c(=O)c3cccnc23)cc1,108%,105%,100%,74.3%,107%,102%,94.8%,131%,107%,98.6%
COc1cc(/C=C/c2cc(/C=C/c3ccc(O)c(OC)c3)[nH]c(=O)n2)ccc1O,81.1%,71.6%,62.3%,54.2%,103%,89.4%,88.6%,62.8%,16.7%,36.3%
NC(CSC(c1ccccc1)(c1ccccc1)c1cccc2ccccc12)C(=O)O (stereo not given),98.6%,88%,82.7%,84.3%,115%,97.4%,89.9%,100%,86.2%,88.1%
COc1cc2c(cc1NC(=O)C(Cl)Cl)-c1ccc(NC(=O)C(Cl)Cl)cc1C2,-14.7% (active),-9.2% (active),58.6%,-9.34% (active),-12.3% (active),-43.4% (active),-35.4% (active),10.1%,81.9%,94.8%
COc1ccc2c(c1)C(=O)/C(=C/c1cccc(OCC(=O)c3ccc([N+](=O)[O-])cc3)c1)CO2,-47.3% (active),75.6%,65.6%,-68% (active),3.16% (active),51.8%,16.3%,79.5%,-11.8% (active),-38% (active)
COc1cc(/C=C/c2cc(/C=C/c3ccc(O)c(OC)c3)nc(N)n2)ccc1O,-21% (active),22.2%,22.1%,3.16% (active),21.4%,13.5%,19.2%,-56.9% (active),1.68% (active),4.17% (active)
O=C1/C=C/[C@@H](O)[C@@H]2C[C@@H](O)C[C@H]2/C=C/CCC[C@H](CCc2ccc(NC(=S)Nc3ccc4c(c3)C(=O)OC43c4ccc(O)cc4Oc4cc(O)ccc43)cc2)O1,-9.15% (active),12.7%,10.1%,11%,-21.2% (active),14.9%,22.2%,-29.7% (active),-2.59% (active),-8.92% (active)
CCOC(=O)C1C(C(=O)OCC)C2C(=O)C3C(C(=O)OCC)C(C(=O)OCC)C3C(=O)C12 (stereo not given),115%,96.3%,94.2%,94.8%,112%,98.8%,101%,102%,102%,106%
Nc1c(Br)cc(Br)c2c1[nH]c(=O)c1ccccc12,98.6%,57%,80.1%,27.8%,31.5%,10.9%,68.6%,53.8%,93.2%,80.8%
COC(=O)C1OC1c1cc([N+](=O)[O-])ccc1OC (stereo not given),111%,102%,107%,74.4%,107%,108%,83.2%,127%,96%,83.6%
COc1ccc(/C(C#N)=C/c2cccc(OC)c2OC)cc1,77.1%,99.9%,89.8%,78.1%,96.7%,99%,74.7%,87.2%,80.5%,82.8%
CCOC(=O)Cn1c(=O)c2sc3ncccc3c2n2nnc(-c3ccccc3)c12,103%,104%,97.4%,60.2%,132%,95.5%,93.4%,152%,86.3%,89.6%
Cc1ccc(C(=O)/C=C/c2ccccc2)s1,102%,82.3%,103%,77.7%,108%,121%,92.4%,90.5%,99.8%,100%
COc1cc2c(cc1OC)C(C(CCCCCC(CCC(C)C)C1NCCc3cc(OC)c(OC)cc31)CCC(C)C)NCC2 (stereo not given),-91.9% (active),-74.4% (active),-85.5% (active),-96.3% (active),-97.2% (active),-100% (active),-84.7% (active),-59.6% (active),-74.3% (active),2.91% (active)
